# Screens (PubChem)
# TDP1 cell noCPT – qHTS for Inhibitors of human tyrosyl-DNA phosphodiesterase 1 (TDP1): qHTS in cells in absence of CPT; DT40 Tdp1-/- hTDP1 cells, no CPT, ATP luminescence, 48 h; Potency, µM (titrated, usually from 46.2 µM), inactives show top-dose activity change, negative = growth inhibition, most hits filed as inhibitors; hit rate 15% among 420,000; AID 686978, 2013; also: nearly all actives have a fitted effect of over 55% in size
#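 Readout: luminescence from CellTiter-Glo after 30 min in the dark at RT. Cells: DT40 Tdp1-/- with stable hTDP1, 400/well. Exposure: compounds alone, ≥48 hr, 37 °C.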
# KB-3-1 cytotox – kills parental KB-3-1 adenocarcinoma cells. AID 1347075. KB-3-1 viability, CellTiter-Glo ATP luminescence, 72 h. hit rate 1.4% among 400,000. Potency, µM (series often up to 46.1 µM), actives largely listed as cytotoxic; also: nearly all actives have a fitted effect of over 60% in size
#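 Screening of KB-3-1 cells (DMEM, 10% FBS, phenol-red free) ran from lowest to highest compound concentration; after 72 h at 37 °C viability was read luminescently and curves fitted.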
# HT1080-NT tox – kills 2HG-producing HT-1080-NT fibrosarcoma cells | hit rate 1.6% among 360,000 | HT-1080-NT fibrosarcoma viability, CellTiter-Glo ATP luminescence, 48 h | Potency, µM (highest dose often 46.1 µM), for the others: at the highest dose activity, negative = less viability, actives largely listed as cytotoxic;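 also: NT is the 2HG producing partner of a matched IDH1 knockdown line; 0% = DMSO-treated cells and -100% = media-only wells without cells; nearly all actives have a fitted effect of over 55% in size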
#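 Toxicity toward the 2HG-producing NT line was scored as %Activity, normalised to DMSO and no-cell wells, from CellTiter-Glo luminescence after 48 hours' treatment.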
# TDP1 cell CPT – DT40-hTDP1 cell growth loss with CPT; chicken DT40 Tdp1-/-;hTDP1 cells + 20 nM CPT, ATP luminescence, 48 h; Potency, µM (series often up to 46.2 µM), for the others: at the highest dose activity change, negative = growth inhibition, hits mostly inhibitors; hit rate 12% among 420,000; AID 686979; also: nearly all actives have a fitted effect of over 55% in size
#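 Cell growth measured by CellTiter-Glo luminescence after a minimum 48 h, 37 C compound exposure with 20 nM CPT in Tdp1-knockout DT40 cells stably expressing hTDP1, seeded 400/well; qHTS titration format.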
# KB-V1 cytotox – kills drug-selected multidrug resistant KB-V1 cells; KB-V1 MDR cells viability, CellTiter-Glo, 72 h; Potency, µM (series often up to 46.1 µM), hits mostly cytotoxic; hit rate 3.4% among 400,000; also: nearly all actives have a fitted effect of over 60% in size
#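 Potencies derive from concentration-effect curves fitted to normalized luminescence (CellTiter-Glo) of KB-V1 cells treated for 72 h at 37 degrees C in phenol-red-free DMEM containing 10% FBS.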
# HT1080 IDH1KD tx – kills HT-1080 cells with IDH1 knockdown | Potency, µM (titrated, usually from 46.1 µM), for inactives: top-dose activity, negative = toxicity, hits mostly cytotoxic | HT-1080 IDH1 knockdown viability, ATP luminescence, 48 h | hit rate 2% among 360,000 | AID 686971;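 also: 0% = DMSO wells and -100% = cell-free medium wells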
#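 Knockdown cells (IDH1KD HT-1080) received compounds 2 h after plating at 750 cells/well and were kept 48 h at 37 °C in 5% FBS RPMI. A CellTiter-Glo luminescence read gave % activity for curve fitting.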
# * = called active by the depositor; i = inactive; ? = inconclusive; . = no result shown; ! = a repeat was not active; [ ] = remark or other dose. In the library only some 19% were active in any assay of this set; here they are far more common. Calls follow the shape of the dose curve; as a rule, active = well fitted curve in the direction sought with a large enough effect; inconclusive = small, poorly fitted or top-dose-only effect, or another doubt; inactive = no such curve, though single readings can be large; an effect the other way counts as inactive or inconclusive. Unless noted, % is scaled to controls: 0 for no effect and ±100 for the full control effect; potency is read from the fitted curve at half-maximal effect.
SMILES,TDP1 cell noCPT,KB-3-1 cytotox,HT1080-NT tox,TDP1 cell CPT,KB-V1 cytotox,HT1080 IDH1KD tx
Cc1ccccc1Nc1ncnc(N)n1,-2%,i,1%,2%,i,-7%
CC(=O)CSc1nc(N)c(C#N)c(-c2cccs2)c1C#N,13µM*,i,-24%,21µM*,18µM*,?
Cc1sc(NC(=O)/C=C/c2ccc3c(c2)OCO3)nc1-c1ccccc1,16µM*,1.3µM*,-10%,15µM*,2.9µM*,?
CCOc1ccc(C(=O)C(CN2CCOCC2)c2ccccc2)cc1 (configuration not stated),3.3µM*,?,-9%,3.3µM*,?,9.2µM*
CSCCC(NS(=O)(=O)Cc1ccccc1)C(=O)NNc1ccccc1 (configuration not stated),-12%,i,?,3%,i,?
Cc1ccc(NC(=O)C2(C)CCN2C(=O)Cc2ccccc2)cc1C (configuration not stated),16µM*,i,9%,?,i,6%
O=C(C1CCC1)N1CCc2cc(S(=O)(=O)NCC3COc4ccccc4O3)ccc21 (configuration not stated),-28%,i,-15%,?,?,-18%
COc1cc2c(cc1OC)C(c1cccs1)N(C(=O)C(C)C)CC2 (configuration not stated),-26%,?,-9%,?,14µM*,-16%
O=C(CN1N=C(c2ccccc2)CCC1=O)NCc1ccccc1,-3%,i,14%,16%,i,15%
COc1ccc(C(=O)c2[nH]c(N)c(C(=O)NCCc3c[nH]c4ccccc34)c2-c2ccc(OC)c(OC)c2)cc1,8.2µM*,?,?,16µM*,i,?
Cc1ccc(OCCCCn2c(CCNC(=O)C3CCCCC3)nc3ccccc32)cc1,16µM*,i,.,?,i,.
CSc1ncnc2c1ncn2CCCNCCCc1ccccc1,8%,i,-3%,6%,i,-5%
CC1(C)Cc2c(sc(NC(=O)c3ccc4ncsc4c3)c2C(N)=O)C(C)(C)N1,?,?,23µM*,?,?,23µM*
CCCC(=O)O[C@]1(C(=O)COC(C)=O)CC[C@H]2[C@@H]3C[C@H](F)C4=CC(=O)C=C[C@]4(C)[C@@]3(F)[C@@H](O)C[C@@]21C,?,i,?,24µM*!,i,-18%
Cc1nc2nc(CNC(=O)OC(C)(C)C)nn2c(C)c1CCC(=O)NCc1ccc(F)cc1,-16%,i,.,1%,i,.
CCc1nnc2c3ccccc3nc(Nc3cc(C)cc(C)c3)n12,3.7µM*,i,.,6.5µM*,i,.
NC(=O)C1CC(=O)N(c2ccc(OCc3ccc(Cl)cc3)cc2)C1 (configuration not stated),23µM*,i,1%,?,i,2%
CC#CCC(C)[C@H](O)/C=C/[C@@H]1[C@H]2c3cccc(CCCC(=O)O)c3O[C@H]2C[C@H]1O (some centres not stated),3%,.,.,3%,.,.
CC1(Oc2cccc(F)c2)CCN(Cc2ccc(-c3ccccn3)cc2)C1 (configuration not stated),18µM*,i,-5%,?,i,-1%
Cc1ccc(S(=O)(=O)c2nc(-c3cccs3)oc2SC(C)c2ccccc2)cc1 (configuration not stated),?,i,.,?,i,.
Cc1ncoc1C(=O)N1CCCC(CCC(=O)NCc2ccccc2F)C1 (configuration not stated),21µM*,?,?,?,?,-11%
O=C1C(=O)N(c2ccc(O)cc2)C(c2ccccc2[N+](=O)[O-])/C1=C(\O)c1ccccc1 (configuration not stated),8%,i,-5%,-1%,i,5%
Cc1ccc(-c2c(CN3CCN(c4cc(C)ccc4C)CC3)csc2C)cc1,16µM*,.,.,?,.,.
Oc1ccc(N=C/C=C/c2cccc(Br)c2)cc1-c1nc2ccccc2s1,21µM*,?,-23%,12µM*,i,?
O=C(c1cn(-c2ccccc2)nc1-c1cccs1)N1CCN(c2ccccn2)CC1,21µM*,?,-5%,?,?,-14%
SMILES,TDP1 cell noCPT,KB-3-1 cytotox,HT1080-NT tox,TDP1 cell CPT,KB-V1 cytotox,HT1080 IDH1KD tx
COc1ccc(-c2ccc(C3C(C#N)=C(N)Oc4n[nH]c(C)c43)o2)cc1 (configuration not stated),21µM*,i,?,21µM*,i,?
Cc1ccc(-c2cn3c(n2)sc2cc(C(=O)NCCCc4ccccc4)ccc23)c(C)c1,18µM*,i,.,23µM*,i,.
Cc1ccc(NC(=O)CSc2nc3c(oc4ccccc43)c(=O)n2-c2ccc(F)cc2)c(C)c1,-23%,i,.,-22%,i,.
CC(C)Cn1c(=O)c(C(=O)NCc2ccc3c(c2)OCO3)c(O)c2ccccc21,?,?,-17%,23µM*,?,-11%
O=C(COc1cccc2ccccc12)N1c2ccccc2CCc2ccccc21,18µM*,?,-26%,?,16µM*,?
C[C@@H]1COC(=O)[C@H](Cc2ccc(F)cc2)C/C=C\C[C@@H](CC(=O)NCCO)C(=O)N1,-10%,i,9%,-1%,?,6%
CC1CCN(S(=O)(=O)c2cccc(-c3cn4cc(Cl)ccc4n3)c2)CC1,23µM*,i,1%,?,i,-1%
COc1ccc(/C=C/C(=O)Nc2nc3n(n2)C(c2ccc(F)cc2)C=C(c2ccccc2)N3)cc1 (configuration not stated),3.7µM*,i,.,5.2µM*,i,.
CCNC(=S)NNC(=O)c1csc2c1CCCC2,-14%,i,-25%,-4%,26µM*,?
O=S(=O)(c1cccc(-c2n[nH]c(=S)n2C2CCCC2)c1)N1CCOCC1,?,i,-19%,-11%,?,-21%
Cc1c(C(=O)NCc2cccs2)oc2ccccc12,-4%,i,-19%,-11%,i,?
COc1ccc(OC)c(S(=O)(=O)N2CCCCCC2)c1,6%,i,0%,8%,?,-8%[9.24 µM]
Cc1csc(NC(=O)COc2ccc3c(c2)CCC3)n1,-22%,i,5%,-18%,?,7%
